From PubChem BioAssay
Sampled rows, rich in hits. Any-hit rate of the full collection: about 6.6%.
KB-3-1 tox = KB-3-1 parental cell cytotoxicity | AID 1347075 | KB-3-1 viability, CellTiter-Glo ATP luminescence, 72 h | 400,000 compounds, 1.4% hits | Potency, µM (series often up to 46.1 µM), usual class: cytotoxic; further: on the % scale 0 is the no-effect control and ±100 the full control effect; nearly all actives have a fitted effect of over 60% in size
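Here the drug-naive KB-3-1 line serves as comparator for MDR sub-line selectivity; cells received compound titrations, 72 h at 37 °C, then CellTiter-Glo readout.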
HT1080 IDH1KD tx = HT-1080 IDH1 knockdown cell toxicity (counter line); HT-1080 IDH1 knockdown viability, ATP luminescence, 48 h; Potency, µM (top dose mostly 46.1 µM), without a hit: at the top dose activity, negative = toxicity, usual class: cytotoxic; 360,000 compounds, 2% hits; AID 686971;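 further: 0% = DMSO wells and -100% = cell-free medium wells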
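Viability of IDH1-knockdown HT-1080 fibrosarcoma cells was assessed by CellTiter-Glo after 48 h at 37 °C with titrated compound; concentration-effect curves were classified by fit quality and response size.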
TGFb inhibitor = blocks TGF-b signaling; HepG2 CAGA-GFP TGF-b/SMAD3 reporter, GFP fluorescence, 18 h; TGF-beta stimulated, 500 pg/mL final; Potency, µM (highest dose often 46.1 µM), without a hit: at the top dose activity, negative = inhibition, most hits filed as inhibitors; 410,000 compounds, 1.2% hits; AID 588855; further: on the % scale 0 is the no-effect control and ±100 the full control effect; nearly all actives have a fitted effect of over 65% in size
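Per well, imaged GFP fluorescence of HEPG2 CAGA-GFP cells gives the signal; cells get compound, then TGF-beta (500 pg/mL final), 18 h at 37 degrees C; %Activity versus -TGF-beta and +DMSO controls.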
HT1080-NT tox = kills 2HG-producing HT-1080-NT fibrosarcoma cells | HT-1080-NT fibrosarcoma viability, CellTiter-Glo ATP luminescence, 48 h | Potency, µM (highest dose often 46.1 µM), for the others: at the top dose activity, negative = less viability, usual class: cytotoxic | 360,000 compounds, 1.6% hits | AID 686970;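 further: NT is the 2HG producing partner of a matched IDH1 knockdown line; 0% = DMSO-treated cells and -100% = media-only wells without cells; nearly all actives have a fitted effect of over 55% in size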
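Viability by CellTiter-Glo luminescence after 48 h compound exposure at 37C of HT-1080-NT cells (750/well, RPMI, 5% FBS). % activity scaled between DMSO wells and medium-only wells, then curve-fitted and categorized by curve class.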
KB-V1 MDR tox = kills drug-selected multidrug resistant KB-V1 cells. KB-V1 MDR cells viability, CellTiter-Glo, 72 h. Potency, µM (titrated, usually from 46.1 µM), most hits filed as cytotoxic. 400,000 compounds, 3.4% hits. AID 1347076; further: on the % scale 0 is the no-effect control and ±100 the full control effect; nearly all actives have a fitted effect of over 60% in size
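Compound-treated KB-V1 multidrug-resistant cells, 72 h, 37 degrees C; viability by CellTiter-Glo. Fitted qHTS curves give the values.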
HepG2 tox = HepG2 cytotoxicity, counter-screen for TGF-b inhibitors. Potency, µM (highest dose often 46.1 µM), without a hit: at the top dose activity change, negative = cytotoxicity, actives largely listed as cytotoxic. 410,000 compounds, 0.76% hits. HepG2 CAGA-GFP viability, ATP luminescence, 18 h
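CellTiter-Glo luminescence gave cytotoxicity after 18 hours at 37 degrees C. The cells were HepG2 CAGA-GFP in 1% FBS DMEM, stimulated with 500 pg/mL TGF-beta after compound addition. %Activity was normalised to no-cell wells (complete cell-killing) and DMSO (no toxicity), and curves were fitted and classified.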
* = called active by the depositor; i = inactive; u = inconclusive; x = not tested or not shown; [ ] = another dose, or the depositor's remark. The call rests on the fitted dose curve; in most records, active means well fitted curve in the direction sought with a large enough effect; inconclusive means small, poorly fitted or top-dose-only effect, or another doubt; inactive means no such curve, though single readings can be large; an effect the other way counts as inactive or inconclusive. Potency means the concentration at half of the fitted maximal effect.

SMILES	KB-3-1 tox	HT1080 IDH1KD tx	TGFb inhibitor	HT1080-NT tox	KB-V1 MDR tox	HepG2 tox
CC(C)(C)c1ccc(OCCNCc2ccccc2)cc1	i	16.4µM*	-3.2%	u	u	-42.9%
O=C(Nc1ccc(OCc2ccccc2)cc1)Nc1nnc([C@H]2C[C@H](O)[C@@H](CO)O2)s1	i	2.4%	-8.5%	-1.3%	i	-8.5%
C[C@H](CO)N1C[C@H](C)[C@@H](CN(C)S(=O)(=O)c2ccc(F)cc2)Oc2ccc(NS(=O)(=O)c3ccc(F)cc3)cc2C1=O	i	0.4%	u	9.2%	u	-72.0%
CC(=O)Nc1ccc(NC(=O)C2Cc3c(-c4cccc(F)c4)ccnc3O2)cc1 (centres undefined)	i	-3.5%	8.7%	-3.5%	i	-1.1%
COc1cccc(C(=O)Oc2c(Sc3ccc(C)cc3)c(C)nn2C(C)(C)C)c1OC	i	x	12.6µM*	x	i	12.6µM*
C=C1CN(C(C(=O)OC)C(C)C)S(=O)(=O)c2ccc(F)cc21 (centres undefined)	x	x	-20.2%	x	x	0.0%
CCCc1noc2c1/C(=N\O)CC(c1ccccc1)C2 (centres undefined)	i	-8.0%	-2.5%	-7.7%	i	2.5%
C/C(=N/NC(=O)c1ccco1)c1cccc(NC(=O)c2ccc(C)s2)c1	i	8.1%	5.2%	5.2%	10.3µM*	7.6%
Cc1nc(C(=O)Nc2ccccc2Cl)cc2c1[nH]c1ccccc12	7.31µM*	-18.2%	-2.6%	-19.1%	2.91µM*	7.1%
Cc1cccc(NNC(=O)C2CCC2)c1	i	7.31µM*	8.7%	7.31µM*	i	-3.0%
CN(C)c1nc(NNC(=O)c2ccccc2)nc(N(C)C)n1	i	0.2%	u	13.2%	8.2µM*	-23.6%
COc1cccc(N2CCN(c3ncnc4c3[nH]c3ccc(F)cc34)CC2C)c1 (centres undefined)	u	7.31µM*	u	6.51µM*	u	-69.9%
Cn1c(SCC(=O)N2CCN(c3cccc(Cl)c3)CC2)nnc1-c1ccncc1	13µM*	0.5%	u	1.0%	16.4µM*	-10.0%
COc1ccc(N(C(=O)c2ccccc2F)S(=O)(=O)c2ccc3c(c2)n(C)c(=O)n3C)cc1	i	x	12.0%	x	i	6.9%
Cc1nn(-c2ccccc2)c(Cl)c1C(=O)NC1CCCCC1	i	6.4%	3.5%	-0.9%	i	-5.2%
CCOP(=O)(OCC)c1nc(-c2ccccc2Cl)oc1N1CCOCC1	i	13.4%	u	u	u	-11.3%
COc1ccc(C(=O)C2CCCN(Cc3c(O)cccc3OC)C2)cc1OC (centres undefined)	i	u	1.0%	-28.6%	i	-26.6%
CC(=O)Nc1ccc2c(c1)Cc1ccc(Cl)cc1-2	u	-17.1%	0.0%	-10.2%	u	-16.7%
Cc1nn(C(C)C(=O)N2CCN(c3ccc(F)cc3)CC2)c(=O)c2c1sc1ccccc12 (centres undefined)	i	x	20.1%	x	i	-18.3%
Nc1cccc2c1C(=O)N(C(=O)/C=C/c1ccc(F)cc1)C2=O	i	18.4µM*	u	u	u	0.2%
Cc1ccc(NC(=O)C2CCC(CNS(=O)(=O)c3csc(C(N)=O)c3)CC2)cc1Cl (centres undefined)	i	x	-18.8%	x	i	-29.5%
O=C(NCc1ccccc1)c1ccc(C(=O)N(C2CCCCC2)C2CCCCC2)cc1	u	-18.7%	-15.1%	0.7%	23.1µM*	14.8%
COc1ccc(C2CC(c3ccccc3)Oc3cc(C)cc(C)c32)cc1 (centres undefined)	x	x	0.4%	x	x	-14.1%
O=C(N/N=C\c1ccc(O)c([N+](=O)[O-])c1)c1ccccc1-n1cccc1	i	0.6%	-7.1%	-3.1%	16.4µM*	-29.5%
COc1ccc(-n2cc(-c3ccccc3)c3c(NCCCN4CCOCC4)ncnc32)cc1	i	18.4µM*	9.6%	20.6µM*	i	-19.7%
